# In the library only some 1.8% were active in any assay of this set; here they are far more common.
# MIN6 prolif: MIN6 beta-cell proliferation induction; MIN6 cells proliferation, ATPlite luminescence, 48 h; cells starved in 0.2% serum; 100% = growth in 10% serum; 330,000 compounds, 0.29% hits; proliferation, % at 10 µM;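 active = compounds whose signal lies at least 3.5 SD above the mean of all wells on their plate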;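 also: 0% = DMSO-treated cells in low-serum medium and 100% = 10% serum control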
# A3G deaminase: blocks human APOBEC3G single-stranded DNA deamination; Q9HC16; recombinant A3G, ssDNA deamination FAM/TAMRA fluorescence; inhibition, % at 20 µM; 330,000 compounds, 0.28% hits; AID 493012;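 active = inhibition of at least 40% at 20 µM, with no more than 30% in the related APOBEC3A deaminase screen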;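 also: plate controls were DMSO wells with A3G for no effect and wells lacking A3G enzyme for full effect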
# APOBEC3A inh: blocks human APOBEC3A ssDNA deamination. P31941. recombinant A3A, FAM/TAMRA ssDNA deamination fluorescence. inhibition, % at 20 µM. 330,000 compounds, 0.41% hits. AID 493011;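 active = at least 40% inhibition at 20 µM here, with at most 30% in a related deaminase screen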;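 also: plate controls were A3A with DMSO for no effect and wells lacking A3A enzyme for full effect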
# VLA-4 inh: inhibition in a human VLA-4 binding assay; inhibition, % (about 7 µM as worked out from the volumes in the protocol); P13612; VLA-4 expressing cells, ligand binding flow cytometry; 330,000 compounds, 0.2% hits; in the data active = inhibition above about 50%
# CendR NRP1 mod: modulators of CendR peptide binding to human neuropilin-1. O14786. FAM-RPARPAR peptide binding to NRP-1, fluorescence polarization. inhibition, % at 25 µM. 360,000 compounds, 0.85% hits. AID 602438;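 active = inhibition or corrected inhibition above about 18%, plus a signal ratio from 0.5 to 1.5, limit read from the data, passing the limit was not always enough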
# Target sequence (O14786 whole entry, looked up): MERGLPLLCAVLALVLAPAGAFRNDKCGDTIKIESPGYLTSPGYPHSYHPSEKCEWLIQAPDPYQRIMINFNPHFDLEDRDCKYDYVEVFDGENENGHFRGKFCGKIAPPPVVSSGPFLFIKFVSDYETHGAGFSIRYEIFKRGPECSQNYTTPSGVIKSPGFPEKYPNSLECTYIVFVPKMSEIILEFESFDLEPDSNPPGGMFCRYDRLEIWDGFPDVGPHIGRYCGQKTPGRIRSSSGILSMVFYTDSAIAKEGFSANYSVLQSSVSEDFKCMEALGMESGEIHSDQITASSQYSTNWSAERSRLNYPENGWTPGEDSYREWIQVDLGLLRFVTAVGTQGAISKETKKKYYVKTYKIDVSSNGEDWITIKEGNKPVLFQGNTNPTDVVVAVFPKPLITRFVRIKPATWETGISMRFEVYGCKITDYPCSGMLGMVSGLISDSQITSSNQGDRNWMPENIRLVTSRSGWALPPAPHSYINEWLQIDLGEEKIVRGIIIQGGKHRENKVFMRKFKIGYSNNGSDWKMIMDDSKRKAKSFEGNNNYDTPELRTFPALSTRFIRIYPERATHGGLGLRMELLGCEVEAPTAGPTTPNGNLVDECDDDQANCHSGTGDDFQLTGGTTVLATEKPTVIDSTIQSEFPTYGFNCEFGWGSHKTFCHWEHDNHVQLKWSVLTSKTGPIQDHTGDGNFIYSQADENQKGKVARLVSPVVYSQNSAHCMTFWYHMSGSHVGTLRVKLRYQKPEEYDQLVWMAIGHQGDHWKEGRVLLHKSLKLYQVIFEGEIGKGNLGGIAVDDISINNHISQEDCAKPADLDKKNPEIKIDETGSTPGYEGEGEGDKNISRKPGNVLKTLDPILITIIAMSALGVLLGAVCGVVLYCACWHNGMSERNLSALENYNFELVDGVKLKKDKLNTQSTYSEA
# APOBEC3A confirm: APOBEC3A (human) deaminase inhibition, confirmed; shares compounds with APOBEC3A inh; recombinant A3A, ssDNA deaminase UDG fluorescence assay; inhibition, % at 20 µM; 1,400 compounds, 63% hits;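 active = inhibition reaching a set limit, 80% of the first screen's cutoff, at 20 µM in any replicate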;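 also: plate controls were DMSO wells with A3A for no effect and wells lacking A3A enzyme for full effect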
# UDG A3A counter: counter-screen for APOBEC3A inhibitors: UDG; shares compounds with APOBEC3A inh; 1,000 tested, under 10 active; UDG counterscreen, FAM/TAMRA uracil oligo fluorescence; inhibition, % at 20 µM; call rule not given here
# Numbers without * were called inactive; . = not tested or not shown.
SMILES,MIN6 prolif,A3G deaminase,APOBEC3A inh,VLA-4 inh,CendR NRP1 mod,APOBEC3A confirm,UDG A3A counter
C=Cc1ccc(Cn2c(C(=O)O)c(C=O)c3ccccc32)cc1,-4,5,74*,12,-42,17,.
COC(=O)C1=C(c2cccc(OC)c2OC)C[C@@H]2CC[C@H]1N2C(=O)NCc1ccco1,0,-6,4,19,-2,.,.
COc1ccc2c3c1OC1C(O)C=CC4C(C2)[N+](C)(C)CCC341 (stereo not drawn),-3,16,71*,9,-4,51*,.
c1ccc2c3c(ccc2c1)OCC1CONC31 (stereo not drawn),-2,-7,-2,11,.,.,.
O=C1NC(=O)N(c2ccc3c(c2)OCO3)C(=O)/C1=C\c1ccc(-c2ccccc2C(=O)O)o1,1,26,76*,5,-55,65*,-2
O=Cc1cn(Cc2ccccc2F)c2ccccc12,0,14,45*,5,11,28,.
O=Cc1cn(Cc2c(F)cccc2Cl)c2ccccc12,-4,-4,1,2,-4,.,.
COc1ccc(C(CNC(=O)CCc2ccsc2)N(C)C)cc1 (stereo not drawn),0,-9,-2,0,18,.,.
CCCC[N+]12CCC(CC1)C(=C(c1ccccc1)c1ccccc1)C2,-4,12,97*,-13,-2,71*,0
O=C([O-])c1ccc(-[n+]2c(-c3ccccc3)cc(-c3ccccc3)cc2-c2ccccc2)cc1,-4,-2,4,2,7,.,.
COc1cc2c(cc1O)C[C@H]1NCCc3cc4c(c-2c31)OCO4,0,19,61*,2,-8,34*,.
C[N+](C)(C)c1ccccc1,0,14,70*,3,1,78*,-2
O=C1C(Cl)=CC(=Nc2ccc(O)cc2)C=C1Cl,-8,18,11,-11,0,.,.
C[N+]1(CC(COCc2ccccc2)OC(=O)Cc2ccccc2)CCOCC1 (stereo not drawn),0,18,41*,.,-4,69*,1
CC(C)[N+](C)(CCC(C(N)=O)(c1ccccc1)c1ccccc1)C(C)C,2,15,68*,3,-8,83*,3
CCC[N+]12CCC(CC1)C(=C(c1ccccc1)c1ccccc1)C2,0,-10,-6,18,-4,.,.
COC(=O)C1=C(c2cccc(C#N)c2)C[C@@H]2CC[C@H]1N2C(=O)NCCNC(C)=O,-5,-4,3,10,11,.,.
O=C(CCNC(=O)N1C[C@H]2C[C@@H](C1)c1cccc(=O)n1C2)Nc1cccc(Cl)c1,-3,-8,-4,7,-6,.,.
C[N+]12CCC(CC1)C(C#N)(N1CCOCC1)C2 (stereo not drawn),-3,17,46*,17,3,81*,-1
CCCCCCC(=O)c1c(O)n(-c2ccc(OC)cc2)c(=O)[nH]c1=O (tested in a mixture with another compound),0,-7,-2,3,5,.,.
COC(=O)C1=C(c2cccc(C#N)c2)C[C@@H]2CC[C@H]1N2C(=O)N1CCCCC1,-5,3,1,-13,4,.,.
COc1ccc(CN2C(=O)NC(=O)/C(=C\c3ccco3)C2=O)cc1,1,26,47*,13,-95,62*,2
COc1ccc2[nH]cc(CCN=C(N)N)c2c1,1,14,54*,1,-25,28*,-2
Cc1sc2ncnc(N3CCC(C(=O)Nc4ccc(C#N)c(Cl)c4)CC3)c2c1C,-7,7,53*,29,2,10,.
CC12CCC(=O)CC1CCC1C2C(=O)CC2(C)C1CCC2(C)O (stereo not drawn),.,.,.,.,8,.,.
SMILES,MIN6 prolif,A3G deaminase,APOBEC3A inh,VLA-4 inh,CendR NRP1 mod,APOBEC3A confirm,UDG A3A counter
Cc1cc(/C=C2\C(=O)NC(=O)N(c3cccc(F)c3)C2=O)c(C)n1-c1cc(C(=O)O)cc(C(=O)O)c1,3,29,70*,3,-98,53*,7
CC(C)(C#CCCCCC#CC(C)(C)[N+](C)(C)C)[N+](C)(C)C,-3,14,51*,-1,.,46*,.
COc1cccc(Oc2coc3cc(OC(=O)N(C)C)ccc3c2=O)c1,-1,-5,99*,11,-9,6,1
Nc1cccc(SC2CC(=O)N(c3ccc(Cl)cc3C(=O)c3ccccc3)C2=O)c1 (stereo not drawn),.,.,.,.,-9,.,.
COc1ccc(N=C2SCCCN2C)cc1,-2,24,48*,10,-2,72*,1
CC(C)n1c(O)c(C2c3cc(Cl)ccc3Oc3[nH]c(=O)n(C(C)C)c(=O)c32)c(=O)[nH]c1=O (stereo not drawn),.,.,.,.,-20,.,.
CN(C)C(=O)Oc1ccc2c(=O)c(Oc3ccccc3Br)coc2c1,-3,1,-2,6,6,.,.
CCN(CC)c1ccc(N=Cc2c(O)n(-c3ccccc3)c(=O)[nH]c2=O)cc1,-4,-8,-6,-23,-58,.,.
CN(C)c1ccc(/C=C2/C(=O)NC(=O)N(Cc3ccco3)C2=O)cc1,-1,20,60*,7,-64,39*,-4
CCCCCCC[n+]1ccc(-c2cc[n+](CCCCCCC)cc2)cc1,0,28,58*,-12,-1,75*,-2
C[N+]1(C)[C@@H]2CC[C@H]1CC(OC(=O)C(c1ccccc1)c1ccccc1)C2 (stereo partly drawn),-2,21,46*,0,-2,61*,.
CC/C(=N\NC(=O)c1ccccc1Cl)c1c(O)n(C2CCCCC2)c(=O)[nH]c1=O,0,8,3,22,-6,.,.
Cc1cc(/C=C2\C(=O)NC(=O)N(c3ccc(Br)cc3)C2=O)c(C)n1-c1cc(C(=O)O)cc(C(=O)O)c1,1,47,80,4,-136,.,.
O=C1NC(=O)N(CCc2ccc(F)cc2)C(=O)/C1=C/c1ccco1,-5,27,74*,1,-52,52*,6
Cc1ccc(CNC2=NCCS2)cc1,1,-1,0,6,12,.,.
CN1CC(Br)C(=O)NC1=O (stereo not drawn),.,.,.,.,5,.,.
CCOC(=O)[C@]12Cc3c(cc(OC)c(OC)c3OC)[C@H]1N(C(C)C)C(=O)c1ccccc12,.,.,.,.,-5,.,.
C[N+]1(CC2COC(c3ccco3)O2)CCCCC1 (stereo not drawn),-3,25,60*,39,4,66*,-1

# Assay outcomes deposited in PubChem by several laboratories.
